# Measured values taken from the supplement of paper PMC7530171.
# Structures can show the parent of a compound that is named as a salt. ± gives the standard deviation.
# Tested on: THP-1 macrophages infected with Mycobacterium tuberculosis H37Rv
# Experiment: intracellular M.tb growth inhibition relative to DMSO (0) and 4 uM bedaquiline (100); higher = stronger inhibition of intracellular bacterial growth
# Conditions: 10 µM; 4 days
# Procedure: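 OICR kinase inhibitor library screened in duplicate at 10 uM against THP-1 macrophages (PMA-differentiated) infected with M. tuberculosis H37Rv-pTEC27 (tdTomato RFP), 4 days at 37 C. Rows with complete host cell loss (placeholder inhibition 0, cell loss 100) were removed.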
row,SMILES,intracellular M.tb growth inhibition [%]
1,Nc1cc(N)c(N)cc1N [FAK Inhibitor 14],6.73 ± 56
2,Cc1cn(-c2cc(NC(=O)c3ccc(C)c(Nc4nccc(-c5cccnc5)n4)c3)cc(C(F)(F)F)c2)cn1 [Nilotinib],-5.88 ± 8.3
3,Cc1cc(Nc2cc(C)c(C#N)c(NC(C)CCCC(C)(C)O)n2)n[nH]1 (stereo unspecified) [TC-A 2317 hydrochloride],-257 ± 200
4,CCCS(=O)(=O)Nc1ccc(F)c(C(=O)c2c[nH]c3ncc(Cl)cc23)c1F,30.7 ± 35
5,O=S(=O)(c1cccc2c(Cl)cccc12)N1CCCNCC1 [ML 9 hydrochloride],-14 ± 4.8
6,COc1cc2ncnc(Nc3ccc(F)c(Cl)c3)c2cc1OCCCN1CCOCC1 [Gefitinib],54.4 ± 28
7,CO[C@H]1C[C@@H]2CC[C@@H](C)[C@@](O)(O2)C(=O)C(=O)N2CCCC[C@H]2C(=O)O[C@H]([C@H](C)C[C@@H]2CC[C@@H](OC(=O)C(C)(CO)CO)[C@H](OC)C2)CC(=O)[C@H](C)/C=C(\C)[C@@H](O)[C@@H](OC)C(=O)[C@H](C)C[C@H](C)/C=C/C=C/C=C/1C [Temsirolimus],-22.8 ± 24
8,COc1cc(C[C@H]2C(=O)OC[C@@H]2Cc2ccc(OC)c(OC)c2)ccc1O [Arctigenin],46 ± 8.1
9,O=c1oc2c(O)c(O)cc3c(=O)oc4c(O)c(O)cc1c4c23 [Ellagic acid],-20.9 ± 30
10,NS(=O)(=O)c1ccc(Nc2nc(OCC3CCCCC3)c3[nH]cnc3n2)cc1,15.4 ± 41
11,COc1cc(N2CCC(N3CCN(C)CC3)CC2)ccc1Nc1ncc(Cl)c(Nc2ccccc2S(=O)(=O)C(C)C)n1,-4.08 ± 19
